Bioassay records from PubChem.
An excerpt weighted towards active compounds, which were near 2.6% of everything screened.
LGR2 inh – blocks bursicon-induced cAMP signaling via Drosophila LGR2; inhibition, % at 9.99 µM; HEK293 LGR2, CRE-luciferase, bursicon-stimulated, 4 h; 380,000 tested, 0.35% active;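 active = drop in luminescence signal, shown as inhibition above about 50% in the replicate tests, limit read from the data, passing the limit was not always enough; inconclusive = probably only some replicates passing the limit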;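 also: agonist challenge used bursicon conditioned medium at about half maximal strength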
EWS-Fli block – inhibitors of EWS/Fli oncoprotein transcriptional activity; A673 NR0B1-luciferase reporter, viability-normalised; inhibition, % at 12.6 µM; 350,000 tested, 0.67% active; AID 651661;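 active = mean inhibition of at least 50% after viability correction, with every replicate also passing that limit; inconclusive = mean reaches 50% but only one of two replicates passes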;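 also: firefly luciferase signal divided by Alamar Blue viability fluorescence both relative to DMSO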
TROY NFkB inh – blocks TROY-dependent signaling in reporter cells; AID 1347056; 360,000 tested, 0.98% active; inhibition, % at 10 µM; Q293 LMP1-TROYcd NF-kB luciferase reporter, 4 h;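 active = compounds whose plate-normalised and pattern-corrected inhibition of the luciferase reporter signal at the single screening dose is 50% or more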
EBV LMP1 NFkB – reduces LMP1-driven NF-kappaB luciferase signal. LMP1-induced NF-kappaB luciferase reporter cells, luminescence. inhibition, % at 12.5 µM. AID 504558. 350,000 tested, 0.69% active; in the data active = inhibition above about 41%; inconclusive = no clear call, values can overlap the other calls;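 also: 0% = neutral control wells and 100% = reference inhibitor control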
TWEAK Fn14 block – inhibitors of TWEAK-Fn14 interaction signaling. TWEAK-stimulated Fn14 reporter cells, luciferase luminescence, 8 h. inhibition, % at 10 µM. 360,000 tested, 2% active. AID 1159606; in the data active = inhibition above about 50%
An asterisk follows results filed as active; u = inconclusive; x = no result shown; ! = not active in a repeat.

SMILES	LGR2 inh	EWS-Fli block	TROY NFkB inh	EBV LMP1 NFkB	TWEAK Fn14 block
COc1cccc(NC(=O)N[C@H]2C=C[C@H](CC(=O)Nc3ccc(-c4ccccc4)cc3)O[C@@H]2CO)c1	2	x	x	x	x
O=C(O)C1CCCCC1C(=O)Nc1ccc2c(c1)OCCO2 (configuration not stated)	x	x	69*	-3	83*
O=C(N/N=C/c1ccccc1Cl)c1n[nH]c2c1CCCC2	71*	14	74*	19	97*
O=C(C[C@@H]1CC[C@@H]2[C@H](COC[C@H](O)CN2C(=O)Nc2ccc(C(F)(F)F)cc2)O1)NCC1CCCCC1	-7	x	x	x	x
CCOc1ccc(C(=O)CCc2nc3ccccc3s2)cc1	x	x	54*	-13	46
O=C(O)c1cccc(N/N=C/c2sc(N3CCOCC3)nc2-c2ccccc2)c1	-115	x	-88	-35	-77
CCCNC(=O)C[C@H]1CC[C@H]2[C@H](COc3ccc(NC(=O)C4CCOCC4)cc3C(=O)N2C)O1	-14	3	x	x	x
C[C@H](CO)N1C[C@H](C)[C@H](CN(C)C(=O)Nc2ccccc2)Oc2ncccc2C1=O	-4	-4	x	x	x
Nc1nc(CCl)nc(Nc2ccc3ccccc3c2)n1	-100	53*	-27	-4	16
C[C@@H]1CCCCO[C@@H](CN(C)C(=O)CCC(F)(F)F)[C@@H](C)CN([C@H](C)CO)C(=O)c2cc(NC(=O)Cc3ccccc3)ccc2O1	18	-13	x	x	x
COc1cccc(C(=O)Nc2ccc3c(c2)C(=O)N(C)C[C@@H](OC)[C@H](C)CN(C(C)=O)[C@@H](C)CO3)c1	3	-9	x	x	x
O=C(Nc1ccc2c(c1)[C@@H]1C[C@@H](CC(=O)N3CCCCC3)O[C@@H](CO)[C@@H]1O2)Nc1ccccc1F	7	2	x	x	x
C[C@@H]1CN([C@@H](C)CO)C(=O)c2cccc(NC(=O)Nc3ccc(C(F)(F)F)cc3)c2O[C@H]1CN(C)C	16	-17	x	x	x
O=C(Nc1nc(-c2ccccn2)cs1)c1cc2ccccc2o1	-3	2	35	19	21
COc1ccc(S(=O)(=O)Nc2ccc3c(c2)C(=O)N([C@H](C)CO)C[C@H](C)[C@@H](CN(C)Cc2ccc(Cl)c(Cl)c2)OCCCC[C@@H](C)O3)cc1	18	35	x	x	x
Cc1ccc(S(=O)(=O)Nc2ccc3c(c2)C(=O)N([C@@H](C)CO)C[C@H](C)[C@H](CN(C)S(=O)(=O)c2cn(C)cn2)OCCCC[C@@H](C)O3)cc1	-8	-13	x	x	x
CN(C)c1ccc(C(O)Cc2nc3ccccc3n2C)cc1 (configuration not stated)	50	-58	79*	11	74*
CCCCCCCCCCCCCC(=O)NO	25	55*	-49	-3	-63
CC(C)NC(=O)Nc1cccc2c1O[C@H](CN(C)CC1CC1)[C@@H](C)CN([C@H](C)CO)C2=O	-6	-4	x	x	x
COc1ccc(CN(C)C[C@H]2OCCCC[C@@H](C)Oc3ccc(NC(=O)Nc4ccc5c(c4)OCO5)cc3C(=O)N([C@H](C)CO)C[C@@H]2C)cc1	-8	4	x	x	x
O=C(CSc1nc2ccccc2[nH]1)N/N=C/c1ccncc1	-4	-2	57*	x	-31
O=C1CSC(c2ccccc2)N1c1cccc(Cl)c1 (configuration not stated)	x	-5	x	x	x
O=C(Nc1ccccc1Cl)c1ccc2c(=O)n3c(nc2c1)CCC3	-28	-41	-9	-3	24
COc1ccc2c(c1)CCCN2C(N)=Nc1ccc(Cl)cc1	0	-3	-9	23	-15
CCCCC(CCC(=O)O)(C(=O)OCC)c1csc(N)n1 (configuration not stated)	x	x	x	-2	73*
SMILES	LGR2 inh	EWS-Fli block	TROY NFkB inh	EBV LMP1 NFkB	TWEAK Fn14 block
CCOC(=O)c1sc2nc(C)nc(Nc3ccccc3)c2c1C	-31	6	-8	6	-12
COc1ccc(C#Cc2ccc3c(c2)[C@]2(C(=O)N3)[C@H](c3ccc(O)cc3)N3[C@H](c4ccccc4)[C@H](c4ccccc4)OC(=O)[C@H]3[C@@H]2C(=O)NC[C@H](O)c2ccccc2)cc1	x	-8	x	x	x
O=C(C[n+]1cn(C(F)F)c2ccccc21)c1ccc(Br)cc1	-11	0	-31	6	86*
C(=N\NC1=Nc2cccc3cccc1c23)/c1ccccn1	-91	1	19	-16	63*
Cc1cccc(OCC(=O)Nc2cc(S(=O)(=O)N3CCCCC3)ccc2N2CCN(C)CC2)c1	22	15	85*	2	15
O=C(O)c1ccc(-n2cc(-c3cc4ccccc4oc3=O)[nH]c2=S)cc1	-30	-6	72*	5	73*
CCCNC(=O)C[C@H]1CC[C@@H]2[C@H](COC[C@@H](O)CN2Cc2ccccc2F)O1	-15	0	x	x	x
C[C@@H]1CN([C@@H](C)CO)C(=O)c2cc(NS(=O)(=O)c3ccc(F)cc3)ccc2O[C@@H](C)CCCCO[C@@H]1CN(C)Cc1ccccc1	-2	-8	x	x	x
CCOC(=O)c1c(C)[nH]c(C2=NNC(=NC3CC3)SC2)c1C	x	x	84*	50*	85*
CCc1cc(SC#N)cc(C)c1N	-10	0	57*	3	35
COc1ccc(CNC(=O)C[C@H]2CC[C@H](NC(=O)Nc3ccc4c(c3)OCO4)[C@@H](CO)O2)cc1	30	-11	x	x	x
CCCNC(=O)N[C@H]1C=C[C@H](CC(=O)NC2CCC2)O[C@@H]1CO	5	-2	x	x	x
COc1ccc(C#Cc2ccc([C@H]3[C@@H](CO)N4C(=O)CN(C(=O)c5ccc(F)cc5)C[C@@H]34)cc2)cc1	-10	3	x	x	x
CO[C@H]1CN(C)C(=O)c2cc(NS(=O)(=O)c3ccc(C)cc3)ccc2OC[C@H](C)N(C(=O)NC(C)C)C[C@@H]1C	30	2	x	x	x
O=[N+]([O-])c1c(Nc2cccc(O)c2)cc(Cl)c2nonc12	8	59*	88*	56*	64*
CCCCSC(=S)NC1CCS(=O)(=O)C1 (configuration not stated)	25	-5	16	-1	57*
CCCN1C(=O)C(=O)c2cc(C)ccc21	4	10	-14	2	-4
N#C/C(=C\c1ccc([N+](=O)[O-])o1)C(=O)Nc1ccc(F)cc1	1	15	-23	-6	-11
CN(C)C(=O)[C@H]1[C@H](CO)[C@H]2Cn3c(ccc(-c4cccnc4)c3=O)[C@@H]1N2C(=O)NC1CCCC1	-4	5	x	x	x
Cc1csc(SCC(=O)NCc2ccccc2)n1	5	4	2	-2	15
O=C(C=Cc1ccccn1)c1ccccc1O	-1	2	-10	6	48
COc1ccc(-c2cc(C(=O)NN)[nH]n2)cc1	-14	-5	41	-1	53*
CCCCCCn1cc(CN2CC(N3CCN(CCO)CC3)CS2(=O)=O)nn1 (configuration not stated)	-16	0	-1	x	108*
CCc1ccc(OCC(=O)c2c(O)c3ccccc3oc2=O)cc1	11	0	59*	5	16
